Records with an inconclusive call do not appear. The source made the active and inactive calls. The call rests on the fitted dose curve; in most records, active means well fitted inhibition curve with a large enough effect; inconclusive means small, poorly fitted or top-dose-only effect; inactive means no such curve, though single readings can be large or run the other way.
assay: InCell qHTS Assay for Inhibitors of the mTORC1 Signaling Pathway in MEF (Tsc2-/-, p53-/-) Cells: Hit Validation; conditions: phospho-rpS6 immunofluorescence, 24 h; activity change, negative = inhibition: at 38.3 µM (top of the series);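 further: phospho-S6 Ser235/236 signal normalized to propidium iodide cell count per well; nearly all actives have a fitted effect of over 75% in size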
Potency means the concentration at half of the fitted maximal effect.

SMILES | activity change, negative = inhibition [%] | Potency
CCOC(=O)c1c(C)n(-c2ccccc2)c2ccc(OC(=O)c3ccccc3)cc12 | -100 | 
CCCCOc1cccc(C(=O)N(Cc2cccs2)c2ccc(OC)cc2)c1 | -3.36 | 
CCCCN(C)C(=O)CSc1c2c(nc3ccc(Cl)cc13)CCCC2 | -100 | 
Cc1cccc(C(=O)Nc2c3c(nn2-c2ccc(Cl)cc2)CS(=O)(=O)C3)c1 | -100 | 
Cn1nnnc1SCCCNCc1cc(Cl)ccc1OCc1ccc(F)cc1 | -100 | 
Cc1ccc(S(=O)(=O)c2nc(-c3ccco3)oc2SC(C)c2ccccc2)cc1 (stereo not drawn) | -100 | 
CC1=Nc2cc(C(=O)NC(C)C)ccc2Sc2ccc(C)cc21 | -100 | 
COc1ccc(S(=O)(=O)N(Cc2nc(-c3cccc(C)c3)no2)C2CCCCC2)cc1 | -100 | 
O=C(Nc1ccc(Cl)c(C(F)(F)F)c1)c1ccc2c(c1)CCN2S(=O)(=O)c1ccccc1 | -100 | 
CCS(=O)(=O)c1oc(-c2ccc(F)cc2)nc1S(=O)(=O)c1ccc(Br)cc1 |  | 3.69 µM (active)
CCc1ccccc1NC(=O)CSc1nc2c(oc3ccccc32)c(=O)n1-c1ccccc1F | -100 | 
COc1ccccc1N=c1scc(-c2ccc(S(=O)(=O)N3CCCC3)cc2)n1C | -100 | 
Cc1ccc(-c2nnc(Nc3cccc(Cl)c3)c3ccccc23)cc1S(=O)(=O)N1CCN(C)CC1 | -100 | 
CCOC(=O)CSc1nc2cc3c(cc2c(=O)n1CCCCCC(=O)NCc1ccc2c(c1)OCO2)OCO3 | -100 | 
COc1ccc(CNC(=O)C2CCN(c3nc4ccc(C)cc4[nH]3)CC2)cc1 | -100 | 
CCOc1cc(-c2nnc(SCC(=O)NCc3ccccc3)nc2-c2ccc(OC)c(OCC)c2)ccc1OC | -100 | 
CCS(=O)(=O)c1ncc(Cl)c(C(=O)N2CCN(c3cccc(Cl)c3)CC2)n1 |  | 2.61 µM (active)
CCOC(=O)c1c(NC(=O)c2ccc(S(=O)(=O)N3CCC(C)CC3)cc2)sc2c1CCN(C)C2 | 1.72 | 
Cc1c(C2=CCN(S(=O)(=O)c3ccc(Br)cc3)CC2)c2ccccc2n1CC(=O)N1CCCC1 | -100 | 

SMILES | activity change, negative = inhibition [%] | Potency
COc1ccc(NC(=O)Cn2c(=O)n(-c3ccccc3)c(=O)c3ccc(C(=O)NCc4ccc5c(c4)OCO5)cc32)cc1 | -21.2 | 
CCN(c1ccccc1)S(=O)(=O)c1ccc(NC(=O)c2nc(S(C)(=O)=O)ncc2Cl)cc1 |  | 3.69 µM (active)
CC(C)c1ccc(C2Sc3ccccc3NC3=C2C(=O)c2ccccc23)cc1 (stereo not drawn) | -100 | 
Cc1ccc(NC(=O)COc2ccc(-c3nn(C)c(=O)c4ccccc34)cc2)c(C)c1 | -100 | 
COc1ccc(OC)c(NC(=O)c2nnn(CC(=O)Nc3ccc(C(C)C)cc3)c2N)c1 | -100 | 
O=C(NC1CCN(Cc2ccccc2)CC1)c1ccc(Cn2c(=O)c3ccccc3n(Cc3ccc(F)cc3)c2=O)cc1 | -100 | 
Cc1ccc(C(C)C)c(OCC(=O)Nc2cc(-c3nc4ccccc4[nH]3)ccc2C)c1 | -100 | 
CCCCC1CCC(C(=O)N2CC(=O)Nc3ccc(Cl)cc3C2c2ccc(F)cc2)CC1 (stereo not drawn) | -100 | 
CCC1=Nc2cc(C(=O)NC3CCCC3)ccc2Sc2ccc(Br)cc21 | -100 | 
CCC(C(=O)N1CCN(c2cccc(C)c2C)CC1)n1nc(C)c2sc3ccccc3c2c1=O (stereo not drawn) | -100 | 
CCOc1cc(C(Nc2cc(C)ccn2)c2ccc3cccnc3c2O)ccc1OC (stereo not drawn) | -100 | 
N#C/C(=C\c1ccc(-c2ccc(F)cc2F)o1)c1nc2ccccc2[nH]1 | -27.3 | 
Cc1ccc(NC(=O)CCS(=O)(=O)c2ccc3nc(C)sc3c2)cc1 | -100 | 
COc1ccc(OCC(=O)Nc2ccc3nn(-c4ccc(OC)cc4)nc3c2)cc1 | -100 | 
Cc1c(C(=O)OC2CCCCC2)[nH]c2c1C(=O)CC(c1ccccc1Cl)C2 (stereo not drawn) | -100 | 
COc1cccc(/C=C(\C#N)c2nc3ccc(C)cc3[nH]2)c1 | -100 | 
O=C(NCc1ccccc1)c1nc(S(=O)(=O)Cc2ccccc2)ncc1Cl |  | 5.85 µM (active)
CCOc1ccc(Nc2nc(N)c(C(=O)c3ccccc3Cl)s2)cc1 | -100 | 
CCc1ccc(OCC(=O)Nc2ccc3oc(-c4ccc(OC)cc4)nc3c2)cc1 | -100 | 

Reference: PubChem BioAssay AID651791 (National Center for Advancing Translational Sciences (NCATS), 2012)
